Assay results as given in PubChem BioAssay.
Calls of active or inactive are those of the source.

Assays:
[1] = binders of probe aFSTL3 on microarray, primary screen, stem cell growth factor project, biochemical, small-molecule microarray, fluorescence 635/667 (AID 1064); details: higher = more signal;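 note: measures binding of the biotinylated anti-FSTL3 antibody to printed compounds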
[2] = binders from COS7 lysate, DM2A8 probe, primary screen, torsin A project, cell lysate, small-molecule microarray, fluorescence 635/667 (AID 1065); details: higher = more signal, COS7 lysate expressing mutant human TOR1A
[3] = binders of probe aFGF2 on microarray, primary screen, stem cell growth factor project, biochemical, small-molecule microarray, fluorescence 635/667 (AID 1067); details: higher = more signal;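 note: measures binding of biotinylated aFGF2 protein to printed compounds on slides; z-score merges feature fluorescence and signal-to-noise across triplicate slides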
[4] = binders of probe aFGF10 on microarray, primary screen, stem cell growth factor project, biochemical, small-molecule microarray, fluorescence 635/667 (AID 1071); details: higher = more signal;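 note: score merges 667 nm spot intensity and signal to noise from triplicate slides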
[5] = molecular target: Neurogenic locus notch homolog protein 2 (Homo sapiens) (UniProt Q04721); assay: Notch2 binders on small-molecule microarrays, primary screen, biochemical, small-molecule microarray, 635 nm fluorescence, stem cell growth factors (AID 1073); details: Notch2 binding, higher = more signal
[6] = molecular target: Pro-neuregulin-1, membrane-bound isoform (Homo sapiens) (UniProt Q02297); assay: NRG1 binders on small-molecule microarrays, primary screen, psychiatric disease protein project, biochemical, small-molecule microarray, fluorescence 635/667 (AID 1075); details: NRG1 binding, 635 nm fluorescence, higher = more signal;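 note: score combines 667 nm spot fluorescence with signal to noise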
Sequence of Pro-neuregulin-1, membrane-bound isoform (Homo sapiens) (Q02297 whole entry, looked up, the tested form may be a part, canonical isoform): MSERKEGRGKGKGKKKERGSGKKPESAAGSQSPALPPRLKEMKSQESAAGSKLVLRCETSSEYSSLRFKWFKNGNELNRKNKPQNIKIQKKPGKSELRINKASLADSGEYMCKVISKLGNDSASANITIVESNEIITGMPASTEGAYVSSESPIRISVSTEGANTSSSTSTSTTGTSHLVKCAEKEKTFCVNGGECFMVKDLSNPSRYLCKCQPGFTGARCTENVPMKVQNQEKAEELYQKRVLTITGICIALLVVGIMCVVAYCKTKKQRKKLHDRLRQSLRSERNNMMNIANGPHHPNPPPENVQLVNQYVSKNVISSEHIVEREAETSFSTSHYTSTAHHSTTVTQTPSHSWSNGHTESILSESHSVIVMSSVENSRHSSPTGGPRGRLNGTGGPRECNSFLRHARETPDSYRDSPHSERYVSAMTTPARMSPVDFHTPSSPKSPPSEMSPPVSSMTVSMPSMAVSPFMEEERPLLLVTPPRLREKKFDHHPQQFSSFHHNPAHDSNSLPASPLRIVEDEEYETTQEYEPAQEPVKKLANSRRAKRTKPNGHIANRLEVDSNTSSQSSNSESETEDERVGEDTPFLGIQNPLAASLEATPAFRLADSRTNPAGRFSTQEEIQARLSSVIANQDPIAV

[7] = system: Neuregulin-1 EGF-like domain; assay: binders of neuregulin-1 EGF-like domain, primary screen, biochemical, small-molecule microarray, 635 nm fluorescence (AID 1081); details: small-molecule microarray binding, higher = more signal;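 note: binding of the protein to compounds printed on small-molecule microarray slides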
[8] = FRG1 promoter luciferase signal modulators, primary screen, FRG1 inhibition for FSHD, cell-based, C2C12 myotubes, firefly/Renilla luciferase, luminescence (AID 1084); details: higher = more signal, called active from +8 up or from −8 down
[9] = binders of probe aFST on microarray, primary screen, stem cell growth factor project, biochemical, small-molecule microarray, fluorescence 635/667 (AID 1086); details: higher = more signal;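 note: score merges 667 nm fluorescence with signal-to-noise of each printed compound spot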
[10] = binders of probe aHhip on microarray, primary screen, stem cell growth factor project, biochemical, small-molecule microarray, fluorescence 635/667 (AID 1087); details: higher = more signal;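 note: score merges spot fluorescence at 667nm with spot signal to noise ratio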
[11] = system: PRMT1 (protein arginine N-methyltransferase 1); assay: PRMT1 binders on small-molecule microarrays, primary screen, biochemical, small-molecule microarray, 635 nm fluorescence (AID 1088); details: small-molecule microarray binding, higher = more signal;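 note: binding of Prmt1 protein to compounds spotted on small-molecule microarray slides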
[12] = yeast growth modulation, basal conditions, primary screen, YJM789 clinical isolate, OD600, 24 h (AID 1089);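 note: growth of clinical yeast isolate S. cerevisiae YJM 789 seeded 1000 cells per well; test concentration not given here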; details: S. cerevisiae YJM789 growth, higher = more signal, called active from +8 up or from −8 down
[13] = fission yeast growth modulation, primary screen, strain 972, OD600, 24 h, no modulator (AID 1090);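 note: basal condition with compound alone and no growth modifier present; test concentration not given here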; details: S. pombe 972 growth, higher = more signal, called active from +8 up or from −8 down
[14] = S. cerevisiae growth modulation with rapamycin, primary screen, strain BY4716, OD600, 96 h (AID 1091); details: higher = more signal, called active from +8 up or from −8 down; note: test concentration not given here
[15] = molecular target: Torsin-1A-interacting protein 2 (Homo sapiens) (UniProt Q8NFQ8); assay: LULL1 binders on small-molecule microarray, primary screen, cell lysate, human LULL1 lysate, 635/667 nm fluorescence (AID 1092); details: hLULL1 lysate binding, 635 nm fluorescence, higher = more signal;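 note: probe is lysate of COS7 cells overexpressing human LULL1; score merges per-feature 667 nm fluorescence with signal-to-noise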
Sequence of Torsin-1A-interacting protein 2 (Homo sapiens) (Q8NFQ8 whole entry, looked up): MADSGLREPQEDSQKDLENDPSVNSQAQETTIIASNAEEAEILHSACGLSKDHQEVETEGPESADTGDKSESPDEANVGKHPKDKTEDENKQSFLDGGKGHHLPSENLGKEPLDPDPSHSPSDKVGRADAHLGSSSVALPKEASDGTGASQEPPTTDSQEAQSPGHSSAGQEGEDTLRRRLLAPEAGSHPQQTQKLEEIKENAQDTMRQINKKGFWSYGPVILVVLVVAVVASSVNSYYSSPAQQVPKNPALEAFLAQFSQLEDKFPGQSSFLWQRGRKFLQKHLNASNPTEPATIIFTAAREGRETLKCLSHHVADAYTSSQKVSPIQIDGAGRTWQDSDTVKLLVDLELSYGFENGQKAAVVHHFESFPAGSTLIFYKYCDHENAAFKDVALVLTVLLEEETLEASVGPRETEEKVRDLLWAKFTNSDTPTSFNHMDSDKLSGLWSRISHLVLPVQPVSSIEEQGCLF

[16] = E. coli growth modulation, two-sided OD650, primary screen, E. coli filamentation project, strain DRC41, 24 h (AID 1093); details: OD650, 24 h, higher = more signal, called active from +8 up or from −8 down;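 note: MC1000 strain lacking acrAB efflux and sulA so SOS filamentation is blocked; test concentration not given here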
[17] = small-molecule microarray binders of probe aLefty2, primary screen, biochemical, biotinylated probe, 635/667 nm fluorescence (AID 1094); details: higher = more signal;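 note: score merges spot fluorescence near 667 nm with spot signal-to-noise ratio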
[18] = system: Noggin (protein binding on small-molecule microarray); assay: Noggin binders on small-molecule microarray, primary screen, biochemical, 635/667 nm fluorescence (AID 1095); details: 635 nm fluorescence, higher = more signal;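 note: score merges 667 nm feature fluorescence with signal to noise over triplicate slides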
[19] = molecular target: Neurogenic locus notch homolog protein 3 (Homo sapiens) (UniProt Q9UM47); assay: NOTCH3 binders on small-molecule microarray, primary screen, biochemical, 635/667 nm fluorescence (AID 1096); details: NOTCH3 binding, 635 nm fluorescence, higher = more signal
Sequence of Neurogenic locus notch homolog protein 3 (Homo sapiens) (Q9UM47 whole entry, looked up): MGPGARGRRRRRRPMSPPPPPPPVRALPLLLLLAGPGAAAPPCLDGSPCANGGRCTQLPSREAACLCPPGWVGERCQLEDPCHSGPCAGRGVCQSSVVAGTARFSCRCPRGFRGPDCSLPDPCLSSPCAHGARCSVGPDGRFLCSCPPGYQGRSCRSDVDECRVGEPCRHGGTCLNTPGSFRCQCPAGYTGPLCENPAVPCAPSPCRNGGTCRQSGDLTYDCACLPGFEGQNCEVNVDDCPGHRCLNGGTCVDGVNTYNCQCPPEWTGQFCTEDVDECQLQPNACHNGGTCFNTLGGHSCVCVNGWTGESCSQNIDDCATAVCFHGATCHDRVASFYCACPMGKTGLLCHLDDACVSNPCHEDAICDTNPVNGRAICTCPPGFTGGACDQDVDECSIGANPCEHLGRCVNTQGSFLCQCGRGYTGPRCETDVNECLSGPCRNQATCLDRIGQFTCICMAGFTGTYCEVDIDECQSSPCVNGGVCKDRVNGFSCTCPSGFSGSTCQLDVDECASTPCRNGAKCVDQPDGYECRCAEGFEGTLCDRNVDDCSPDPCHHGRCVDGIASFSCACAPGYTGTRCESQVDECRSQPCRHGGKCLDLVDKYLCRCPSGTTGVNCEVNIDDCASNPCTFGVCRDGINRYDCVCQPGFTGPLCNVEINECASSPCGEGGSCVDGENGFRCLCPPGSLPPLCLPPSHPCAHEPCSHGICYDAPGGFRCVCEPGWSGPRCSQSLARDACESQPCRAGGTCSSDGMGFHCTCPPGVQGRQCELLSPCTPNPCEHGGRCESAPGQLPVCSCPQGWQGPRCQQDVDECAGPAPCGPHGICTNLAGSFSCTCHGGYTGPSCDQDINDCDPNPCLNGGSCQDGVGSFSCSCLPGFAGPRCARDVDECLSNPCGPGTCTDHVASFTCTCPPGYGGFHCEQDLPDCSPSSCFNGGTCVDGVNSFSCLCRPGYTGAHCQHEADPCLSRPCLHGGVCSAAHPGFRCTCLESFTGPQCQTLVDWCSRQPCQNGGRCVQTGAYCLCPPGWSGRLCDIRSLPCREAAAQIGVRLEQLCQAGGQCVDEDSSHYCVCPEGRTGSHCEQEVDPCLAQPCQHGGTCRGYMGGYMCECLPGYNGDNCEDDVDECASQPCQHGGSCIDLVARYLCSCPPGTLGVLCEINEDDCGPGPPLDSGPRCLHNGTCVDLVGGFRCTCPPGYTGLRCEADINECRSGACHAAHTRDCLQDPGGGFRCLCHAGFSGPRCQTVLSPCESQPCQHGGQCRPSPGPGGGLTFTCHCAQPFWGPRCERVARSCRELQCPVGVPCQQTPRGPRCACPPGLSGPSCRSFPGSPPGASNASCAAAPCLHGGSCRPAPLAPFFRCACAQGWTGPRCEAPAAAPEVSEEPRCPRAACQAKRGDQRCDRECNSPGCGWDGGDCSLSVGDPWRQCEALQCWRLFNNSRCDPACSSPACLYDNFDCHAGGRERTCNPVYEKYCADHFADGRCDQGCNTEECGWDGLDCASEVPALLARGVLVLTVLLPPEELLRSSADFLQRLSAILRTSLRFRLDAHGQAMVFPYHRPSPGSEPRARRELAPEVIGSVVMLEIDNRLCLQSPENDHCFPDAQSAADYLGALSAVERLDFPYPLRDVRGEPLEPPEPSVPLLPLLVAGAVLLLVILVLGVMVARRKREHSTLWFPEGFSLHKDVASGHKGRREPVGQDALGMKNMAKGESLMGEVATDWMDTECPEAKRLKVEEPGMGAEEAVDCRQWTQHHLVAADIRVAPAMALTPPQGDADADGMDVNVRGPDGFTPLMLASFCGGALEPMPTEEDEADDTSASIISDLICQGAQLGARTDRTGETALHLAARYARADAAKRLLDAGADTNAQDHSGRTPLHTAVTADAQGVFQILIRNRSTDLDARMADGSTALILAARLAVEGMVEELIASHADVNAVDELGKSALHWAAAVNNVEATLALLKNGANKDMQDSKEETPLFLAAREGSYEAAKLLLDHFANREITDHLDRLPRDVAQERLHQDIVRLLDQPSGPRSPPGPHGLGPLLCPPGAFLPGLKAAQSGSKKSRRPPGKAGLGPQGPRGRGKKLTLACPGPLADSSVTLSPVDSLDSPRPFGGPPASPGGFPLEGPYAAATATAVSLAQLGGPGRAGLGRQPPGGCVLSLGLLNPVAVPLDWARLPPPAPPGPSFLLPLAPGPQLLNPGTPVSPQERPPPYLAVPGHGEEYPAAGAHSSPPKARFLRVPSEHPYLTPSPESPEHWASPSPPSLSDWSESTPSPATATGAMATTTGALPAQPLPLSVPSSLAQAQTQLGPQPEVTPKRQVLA

[20] = small-molecule microarray binders of probe aEGFR, primary screen, biochemical, biotinylated probe, 635/667 nm fluorescence (AID 1097); details: higher = more signal;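 note: probe is a biotinylated anti-EGFR antibody binding compounds printed on slides; score combines fluorescence near 667 nm and signal to noise of each spot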

SMILES	composite z-score [1]	composite z-score [2]	composite z-score [3]	composite z-score [4]	composite z-score [5]	composite z-score [6]	composite z-score [7]	z-score [8]	composite z-score [9]	composite z-score [10]	composite z-score [11]	z-score [12]	z-score [13]	z-score [14]	composite z-score [15]	z-score [16]	composite z-score [17]	composite z-score [18]	composite z-score [19]	composite z-score [20]
CO[C@H]1O[C@H](CO)[C@@H](OC(=O)Nc2ccc(Oc3ccccc3)cc2)[C@H](OC(=O)Nc2ccccc2-c2ccccc2)[C@@H]1OC(=O)Nc1ccccc1-c1ccccc1	0.531	1.21	0.0325	1.02	1.57	1.59	1.18	1.17 (inactive)	1.03	-0.121	1.54	1.96 (inactive)	0.592 (inactive)	0.974 (inactive)	2.72	1.39 (inactive)	0.143	0.156	1.12	0.425
C=C(/C=C/CNS(=O)(=O)c1ccc(C)cc1)[C@H](O)[C@H]1CCCN1S(=O)(=O)c1ccccc1[N+](=O)[O-]	-0.402	0.578	-0.0817	0.395	0.324	0.211	0.0706	-4.12 (inactive)	0.279	0.0373	0.13	1.27 (inactive)	0.24 (inactive)	1.72 (inactive)	-0.271	0.913 (inactive)	-0.0948	1.3	0.291	0.0408
CN1C(=O)[C@@]2(CCS(=O)(=O)c3ccccc3)N=C(c3ccc(OCCCO)cc3)O[C@H]2c2ccccc21	0.185	0.394	-0.102	0.832	1.45	1.59	1.34	-3.84 (inactive)	1.09	-0.04	1.53	-0.175 (inactive)	-0.585 (inactive)	2.05 (inactive)	3.05	0.708 (inactive)	0.276	0.931	0.377	-0.0493
CCOC(=O)C1=CC[C@@H](c2ccccc2C(F)(F)F)N(S(=O)(=O)c2ccc(C)cc2)C1	0.811	1.54	0.313	1.1	1.67	1.79	1.28	-3.59 (inactive)	0.997	-0.0439	1.5	-2.43 (inactive)	-0.598 (inactive)	0.105 (inactive)	2.63	-0.607 (inactive)	0.495	0.03	1.04	0.678
CC=CC(O)C1C=CC2C(=O)N(c3ccccc3)C(=O)C2N1Nc1ccccc1 (stereo not given)	0.393	0.274	-0.0114	1.02	1.68	1.91	1.29	0.568 (inactive)	1.14	-0.0852	1.55	0.0831 (inactive)	-0.32 (inactive)	-0.474 (inactive)	3.33	0.143 (inactive)	0.209	0.0919	1.09	0.113
CCOC(=O)C[C@H]1[C@H](OC(=O)c2ccc(C(=O)c3ccccc3)cc2)[C@@H](NC(=O)c2ccc3ccccc3c2)c2cc(OCCCO)ccc2N1C(=O)c1ccccc1	-0.476	0.443	-0.0943	0.757	1.48	1.01	1.07	0.0732 (inactive)	0.355	-0.0672	1.56	-0.79 (inactive)	-0.681 (inactive)	-0.278 (inactive)	2.54	-0.551 (inactive)	0.0773	0.354	1.09	0.116
CC(=O)N1Cc2ccccc2C[C@]2(N=C(c3ccc(OCCCO)cc3)O[C@@H]2c2ccccc2)C1=O	0.864	0.688	0.0512	0.458	0.875	1.04	1.34	-2.24 (inactive)	0.33	-0.238	1.55	0.369 (inactive)	-2.91 (inactive)	13.6 (active)	3.07	1.52 (inactive)	0.0081	0.648	1.07	0.0557
CCOC(=O)C[C@H]1[C@H](OC(=O)c2ccc(-c3ccccc3)cc2)[C@@H](NC(=O)C2CCCCC2)c2cc(OCCCO)ccc2N1C(=O)c1ccccc1	-0.539	0.338	-0.0344	0.303	0.425	0.397	0.337	-0.298 (inactive)	0.345	0.103	0.5	0.285 (inactive)	0.881 (inactive)	1.29 (inactive)	1.44	-0.964 (inactive)	-0.13	0.714	0.855	-0.113
[N-]=[N+]=NCc1ccccc1C[C@@]1(C(N)=O)N=C(c2ccc(OCCCO)cc2)O[C@@H]1c1ccccc1CN=[N+]=[N-]	0.517	-0.186	-0.0469	0.972	1.53	1.01	1.19	1.56 (inactive)	0.544	-0.0645	1.22	0.656 (inactive)	-0.0127 (inactive)	0.0339 (inactive)	2.94	0.585 (inactive)	0.123	-0.0392	0.808	0.263
CC(C)CN1C(=O)[C@@]2(Cc3ccccc31)c1ccccc1C(=O)N(Cc1ccccc1C(F)(F)F)[C@H]2c1ccc(CO)cc1	0.0106	-0.0077	-0.167	0.2	-0.202	-0.84	-1.12	-1.04 (inactive)	0.0594	-0.374	-1.7	-1.17 (inactive)	-0.147 (inactive)	-3 (inactive)	-1.21	-0.861 (inactive)	0.0169	-0.0224	-0.527	-0.187
C=CC[C@H](OC(=O)Nc1ccc(OC)cc1)c1ccc(O)c2ccccc12	-0.471	0.38	-0.0894	0.517	1.28	0.473	0.933	6.36 (inactive)	0.0069	0.176	1.33	-23.9 (active)	-19.5 (active)	-1.21 (inactive)	2.08	0.364 (inactive)	0.054	0.578	1.06	-0.0509
COc1cc2c(cc1OC)CN(C(=O)[C@H]1[C@@H]3C(=O)O[C@@H](c4ccccc4)[C@@H](c4ccccc4)N3[C@@H](c3ccc(OCCO)cc3)[C@]13C(=O)Nc1ccc(C#CCCO)cc13)CC2	-0.0463	0.853	0.0746	0.844	1.43	1.39	0.874	-0.0164 (inactive)	0.707	0.305	1.54	2.48 (inactive)	1.55 (inactive)	5.29 (inactive)	2.87	0.314 (inactive)	0.0448	1.14	1.06	-0.0069
COC(=O)C[C@H]1O[C@]2(C(=O)N(C)c3ccccc32)[C@@H](C)[C@@H]1[Si](C)(C)c1ccc(C)cc1	-0.361	0.285	0.033	0.453	0.778	0.274	0.815	-2.37 (inactive)	0.512	0.28	1.12	-0.421 (inactive)	-11.3 (active)	-0.673 (inactive)	0.797	2.17 (inactive)	-0.137	1.27	0.989	-0.0674
COC(=O)C1(Cc2ccccc2)C=C2C(=C(C(C)C)C(=O)C2C)CN1 (stereo not given)	1.63	1.26	0.0992	-0.66	-0.0793	1.25	0.853	3.19 (inactive)	1.24	0.773	-1.15	0.557 (inactive)	-0.315 (inactive)	0.471 (inactive)	2.41	-1.53 (inactive)	0.469	-1.79	-1.05	0.156
O=C1O[C@@H](c2ccccc2)[C@@H](c2ccccc2)N2[C@@H](c3ccc(O)cc3)[C@]3(C(=O)Nc4ccc(C#CC5=CCCCC5)cc43)[C@@H](C(=O)N3CCN(c4ncccn4)CC3)[C@H]12	-0.397	0.892	-0.0287	0.323	0.846	0.901	1.2	0.795 (inactive)	0.207	0.0116	1.55	0.922 (inactive)	0.487 (inactive)	0.566 (inactive)	3.12	1.62 (inactive)	0.517	1.86	1.15	-0.115
C=C(C(=O)CC[C@H](OC(=O)c1cccnc1)c1ccc(CO)o1)C(C)C	-0.201	0.674	-0.0415	0.467	0.355	0.904	1.25	0.0619 (inactive)	0.28	-0.121	1.51	-1.23 (inactive)	-0.796 (inactive)	-0.719 (inactive)	1.34	-0.605 (inactive)	0.152	1.02	0.623	0.0504
CCN(CC)c1ccc(N2CC=CC34O[C@@H]5/C=C\CCC(C)OC(=O)C5[C@H]3C(=O)N(CCO)[C@@H]4C2=O)cc1 (stereo not given in full)	0.478	-0.476	-0.103	-0.57	-0.331	1.57	1.15	1.16 (inactive)	-1.17	-0.134	1.2	-1.27 (inactive)	-2.02 (inactive)	-0.806 (inactive)	3.17	0.565 (inactive)	-0.134	-0.563	0.0541	-0.203
CCOc1cc(C(O)C2C=CC3C(=O)N(C)C(=O)C3N2N2CCCCC2)ccc1O (stereo not given)	-0.152	0.38	0.0421	0.348	0.885	1.45	0.496	0.133 (inactive)	0.707	0.0139	0.163	1.26 (inactive)	0.803 (inactive)	1.63 (inactive)	2.56	-0.613 (inactive)	0.0209	-0.185	0.0152	0.0054
Cc1c(NC(=O)/C(C#N)=C/C=C/c2ccc(N(C)C)cc2)c(=O)n(-c2ccccc2)n1C	-0.266	0.297	0.29	0.82	1.18	1.49	1.17	3.7 (inactive)	0.512	0.409	1.55	-0.0755 (inactive)	-0.544 (inactive)	-0.299 (inactive)	2.6	0.482 (inactive)	0.647	0.586	0.739	0.118
C=C(COC)/C(=C/C[C@@H](OC(=O)c1ccncc1)c1cccc(OCCO)c1)c1cnc2ccccc2c1	0.234	1.99	0.0601	1.19	1.76	1.14	1.2	0.589 (inactive)	1.47	0.251	1.55	-19.8 (active)	-20.6 (active)	-3.52 (inactive)	2.2	0.682 (inactive)	0.266	1.61	1.02	0.0892
